rRNA inh HTS = inhibits bacterial ribosomal RNA function over humanized ribosomes | E. coli WT GFP vs humanized-ribosome RFP mutants, fluorescence, 24 h; active compounds read low; DMSO median 0, no signal -100 | GFP signal change (wild-type ribosome), % (concentration not given with the values) | AID 720706 | 350,000 tested, 1.6% active;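 active = significant combined selectivity score with lowered wild-type GFP, culture density cut under 30%, mutant RFP and density less affected; inactive = any of these conditions unmet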
PGC1a acetyl inh = modulators of PGC1a acetylation | U2OS PGC1a acetylation, AlphaScreen anti-acetyl-lysine; with virally co-expressed GCN5 acetyltransferase | inhibition, % at 15.6 µM | 350,000 tested, 0.17% active | AID 651687;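 active = every replicate shows inhibition of at least 40%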
INS-1E GSIS act = primary screen for activators of insulin secretion dependent on glucose, INS-1E cells, GLuc reporter luminescence; 370,000 tested, 0.61% active; AID 743287; INS-1E GLuc reporter insulin secretion, 2-3 h; activation, % at 16.6 µM;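 active = lowest replicate activation of at least 40%, so every replicate reaches that level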
DENV2 CPE = protects cells from dengue virus 2 cytopathic effect; 350,000 tested, 1.7% active; AID 651640; CPE inhibition, % at 9.99 µM; DENV2-infected cells, cytopathic effect rescue, plate reader; in the data active = CPE inhibition above about 20%, passing the limit was not always enough; tested in BHK-21 cells
ERAP1 HTS inh = ERAP1 (human) enzyme inhibition | recombinant ERAP1, Leu-AMC fluorescence, 60 min | inhibition, % at 10.7 µM | 340,000 tested, 0.15% active;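 active = mean replicate inhibition of at least 30%, or all replicates individually reaching that 30% level; inactive = mean below 30% and not every replicate reaching it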
Target sequence (Q9NZ08 whole entry, looked up): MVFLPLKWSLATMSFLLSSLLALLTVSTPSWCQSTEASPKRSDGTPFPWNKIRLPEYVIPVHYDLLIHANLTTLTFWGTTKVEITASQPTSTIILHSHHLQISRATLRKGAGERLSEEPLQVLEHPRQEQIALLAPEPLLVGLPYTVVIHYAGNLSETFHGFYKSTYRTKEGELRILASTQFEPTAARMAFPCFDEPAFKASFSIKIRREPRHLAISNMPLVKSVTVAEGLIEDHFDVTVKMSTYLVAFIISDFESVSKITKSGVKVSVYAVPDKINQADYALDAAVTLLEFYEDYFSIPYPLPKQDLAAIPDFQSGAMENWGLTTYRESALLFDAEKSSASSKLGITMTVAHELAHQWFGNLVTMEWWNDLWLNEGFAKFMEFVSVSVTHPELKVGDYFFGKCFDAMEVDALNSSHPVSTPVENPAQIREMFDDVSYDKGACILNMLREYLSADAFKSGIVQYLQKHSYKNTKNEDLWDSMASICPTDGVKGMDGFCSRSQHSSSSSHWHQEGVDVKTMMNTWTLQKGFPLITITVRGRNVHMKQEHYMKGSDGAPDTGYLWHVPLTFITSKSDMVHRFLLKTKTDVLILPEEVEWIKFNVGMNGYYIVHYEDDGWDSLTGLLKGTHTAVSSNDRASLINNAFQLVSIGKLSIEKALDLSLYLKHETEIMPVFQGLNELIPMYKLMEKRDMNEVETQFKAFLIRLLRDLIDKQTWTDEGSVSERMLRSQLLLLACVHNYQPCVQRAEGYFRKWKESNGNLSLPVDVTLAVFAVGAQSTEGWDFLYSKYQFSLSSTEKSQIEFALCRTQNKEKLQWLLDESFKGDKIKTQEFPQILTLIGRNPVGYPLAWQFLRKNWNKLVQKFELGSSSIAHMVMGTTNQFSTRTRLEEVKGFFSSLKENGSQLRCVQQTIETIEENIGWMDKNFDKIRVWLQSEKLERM
CaV13 ICDI inh = Disruptors of the CACNA1D IQ motif to Ca2+-dependent inactivation inhibitor domain association, primary screening, Förster resonance energy transfer in intact living …; HEK cells, CFP/YFP FRET ICDI-IQ, plate reader, 10 min; percent FRET-ratio fall versus neutral wells; inhibition, % at 12.3 µM; 340,000 tested, 0.098% active; AID 743397;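 active = mean replicate inhibition of at least 30% and at least 1% of replicates passing that level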
Large screens that a line does not name were inactive; ! = not active in a repeat. A selection: hits, their analogues and other compounds. The true share with any hit is near 3.2%.

CO[C@@H]1CN(C)C(=O)c2cc(NC(=O)C3CCOCC3)ccc2OC[C@@H](C)N(Cc2cccnc2)C[C@@H]1C	none (no result: ERAP1 HTS inh, CaV13 ICDI inh)
Nc1c(O)ccc2c1C(=O)c1ccccc1C2=O	rRNA inh HTS -56 (no result: PGC1a acetyl inh, INS-1E GSIS act)
Cc1ccc(NC(=O)CN(C)CC(=O)Nc2ccccc2Oc2ccccc2)cc1	rRNA inh HTS -35
COc1ccccc1NC(=O)C/C(N)=N/OCC(=O)Nc1cccc(Cl)c1	none (no result: rRNA inh HTS, INS-1E GSIS act)
Cc1ccc(C(=O)Nc2nnc(-c3ccncc3)o2)cc1	none
COc1cc(C=NNC(=O)c2ccc(NS(=O)(=O)c3cccs3)cc2)cc(Br)c1O	rRNA inh HTS -31.4
COc1ccc(CN2C(=O)NC3(CCOc4ccccc43)C2=O)cc1F (stereo not given)	none (no result: rRNA inh HTS, PGC1a acetyl inh)
COCCN(C[C@@H]1[C@H](c2ccccc2)[C@@H](CO)N1C(C)=O)C(=O)c1ccncc1	none (no result: CaV13 ICDI inh)
OC[C@H]1[C@H](c2ccc(-c3ccc(F)cc3)cc2)[C@@H]2CN(Cc3ccncc3)CCCCN12	rRNA inh HTS -19.1, DENV2 CPE 44.0 (no result: CaV13 ICDI inh)
CCOc1ccc([C@@H]2CC=C(C(=O)O)CN2S(=O)(=O)c2ccc(C)cc2)cc1	rRNA inh HTS -26 (no result: PGC1a acetyl inh, INS-1E GSIS act)
CN1C[C@H](O)COC[C@@H]2O[C@@H](CC(=O)N3CCN(c4ccccc4)CC3)CC[C@H]21	none (no result: CaV13 ICDI inh)
O=C(C[C@H]1CC[C@H]2[C@@H](COC[C@H](O)CN2CC2CCOCC2)O1)NCC1CC1	none (no result: CaV13 ICDI inh)
C[C@@H]1CN([C@@H](C)CO)C(=O)c2cccc(NS(=O)(=O)c3ccc(Cl)cc3)c2O[C@@H]1CN(C)C(=O)NC1CCCCC1	none (no result: CaV13 ICDI inh)
CCC1(C)Cc2ccccc2-c2nc(NCCCO)[nH]c(=O)c21 (stereo not given)	rRNA inh HTS -28 (no result: ERAP1 HTS inh)
COC(=O)c1c(C)nc(C)c(C(=O)OC)c1-c1ccsc1	rRNA inh HTS -40
C[C@@H]1CN([C@H](C)CO)S(=O)(=O)c2ccc(-c3cccc(C(=O)N(C)C)c3)cc2O[C@H]1CN(C)C(=O)Nc1ccc(F)cc1	DENV2 CPE 27!
O=C(C(=O)N1CCC(CNS(=O)(=O)c2ccccc2)CC1)c1cc2ccccc2o1	rRNA inh HTS -13 (no result: PGC1a acetyl inh)
C[C@H](CO)N1C[C@H](C)[C@@H](CN(C)C(=O)CCC(F)(F)F)OCCCC[C@H](C)Oc2ccc(NC(=O)c3ccccc3)cc2C1=O	none (no result: CaV13 ICDI inh)
CCCC(=O)Nc1ccc2nn(-c3ccc(OC)cc3)nc2c1	DENV2 CPE 26
COc1ccc(CN2CC3(C2)CN(C(=O)CN(C)C)[C@@H](CO)c2[nH]c4cc(OC)ccc4c23)cc1	none (no result: PGC1a acetyl inh, CaV13 ICDI inh)
O=C(Nc1ccc(Cl)cc1)N1C[C@@H]2[C@H](c3ccccc31)[C@H](CO)N2C(=O)c1ccccn1	rRNA inh HTS -53 (no result: DENV2 CPE, ERAP1 HTS inh, CaV13 ICDI inh)
C[C@@H]1CN([C@@H](C)CO)C(=O)c2cc(NS(=O)(=O)c3cccs3)ccc2O[C@@H]1CN(C)C(=O)Nc1cccc2ccccc12	none (no result: CaV13 ICDI inh)
C[C@@H]1CN(C)C(=O)c2cc([N+](=O)[O-])ccc2O[C@H]1CN(C)C(=O)OC(C)(C)C	none (no result: PGC1a acetyl inh, DENV2 CPE, ERAP1 HTS inh, CaV13 ICDI inh)
COCC(=O)Nc1ccc2c(c1)OC[C@H](C)N(CC1CCCCC1)C[C@H](C)[C@H](OC)CN(C)C2=O	none (no result: CaV13 ICDI inh)
Cc1ccc(C2(c3noc(CN(C)Cc4ccccn4)n3)CCCC2)cc1	DENV2 CPE inconclusive (no result: PGC1a acetyl inh)
COc1ccc(NC(=O)c2cc(C3CCCCN3C(=O)c3cc(C(C)(C)C)nn3C)on2)c(C)c1 (stereo not given)	DENV2 CPE 48.0
O=S(=O)(c1ccc(NCCCO)nc1)N1CCOCC1	INS-1E GSIS act 49 (no result: PGC1a acetyl inh)
COCCCn1c(C(=O)NCCN2CCOCC2)cc2c(=O)n3ccccc3nc21	ERAP1 HTS inh 42 (no result: PGC1a acetyl inh)
O=C(NCCN1CCCC1)[C@H]1[C@H](CO)[C@H]2Cn3c(cccc3=O)[C@@H]1N2C(=O)NC1CCCC1	DENV2 CPE 23 (no result: PGC1a acetyl inh, CaV13 ICDI inh)
CN(CC(=O)Nc1ccc(F)c(F)c1F)c1ncnc2sccc12	DENV2 CPE 30.6
CNC[C@H]1Oc2cc(C#CCOC)ccc2S(=O)(=O)N([C@H](C)CO)C[C@@H]1C	none (no result: CaV13 ICDI inh)
Clc1cccc(Cl)c1CSc1nnc(-c2ccncc2)s1	DENV2 CPE 70.1 (no result: ERAP1 HTS inh)
CC(=O)N1[C@H](CO)[C@@H]2c3ccccc3N(S(=O)(=O)c3cccc(C)c3)C[C@@H]21	none (no result: CaV13 ICDI inh)
COc1c(O)cc2c(c1O)C1OC(CO)C(O)C(O)C1OC2=O (stereo not given)	rRNA inh HTS -22 (no result: INS-1E GSIS act)
OC[C@@H]1Nc2ccc(C#Cc3ccccc3)cc2[C@H]2[C@@H]1CCN2Cc1nccs1	none (no result: DENV2 CPE, ERAP1 HTS inh, CaV13 ICDI inh)
O=C(C[C@@H]1CC[C@@H]2[C@H](COC[C@H](O)CN2Cc2ccc(Cl)cc2)O1)NCCc1ccccc1	none (no result: CaV13 ICDI inh)
COc1ccccc1N1CCN(C2CCC(C)CC2)CC1 (stereo not given)	CaV13 ICDI inh 50
O=C(Nc1ccccc1F)N[C@@H]1CC[C@H](CCNC(=O)C2CCCC2)O[C@H]1CO	DENV2 CPE 26 (no result: CaV13 ICDI inh)
COc1ccccc1N1CCN(C(=O)c2oc3ccc(Br)cc3c2C)CC1	none (no result: PGC1a acetyl inh)
C[C@@H]1CN([C@H](C)CO)C(=O)Cc2cc(NC(=O)Cn3cnnn3)ccc2O[C@@H]1CN(C)Cc1ccncc1	none (no result: CaV13 ICDI inh)
COc1ccccc1NCC(=O)NNC(C)C(=O)Nc1cccc(Cl)c1 (stereo not given)	rRNA inh HTS -32
Cc1cc(C)n2nc(C(=O)N3CCOCC3)nc2n1	none (no result: rRNA inh HTS, INS-1E GSIS act, DENV2 CPE, ERAP1 HTS inh)
O=c1oc(-c2ccccc2NS(=O)(=O)c2ccccc2)nc2ccccc12	none (no result: rRNA inh HTS, DENV2 CPE, ERAP1 HTS inh)
CN(C)S(=O)(=O)c1cccc(NC(=O)COc2ccccc2C(=O)NCc2ccccc2)c1	rRNA inh HTS -34
O=C1CN(Cc2ccc(F)cc2)C[C@H]2[C@@H](c3ccc(-c4cccnc4)cc3)[C@H](CO)N12	DENV2 CPE 23.6 (no result: CaV13 ICDI inh)
COc1ccccc1-c1ccc([C@@H]2[C@@H](CO)N3CCCCN(Cc4ccncc4)C[C@H]23)cc1	DENV2 CPE 26.1 (no result: CaV13 ICDI inh)
Cn1cnc(CCNC(=O)C[C@@H]2CC[C@@H]3[C@H](COC[C@@H](O)CN3C(=O)Nc3ccc(Cl)cc3)O2)c1	none (no result: CaV13 ICDI inh)
C[C@@H]1CN([C@@H](C)CO)C(=O)Cc2cc(NC(=O)Nc3ccc4c(c3)OCO4)ccc2O[C@H]1CN(C)C(=O)Nc1ccc(F)cc1	DENV2 CPE 45.3 (no result: ERAP1 HTS inh, CaV13 ICDI inh)
N#C[C@H]1[C@@H](c2ccccc2C2=CCCC2)[C@@H](CO)N1C(=O)C1CCOCC1	DENV2 CPE 36 (no result: CaV13 ICDI inh)
CCCC(=O)Nc1ccc2c(c1)C(=O)N(C)[C@@H]1CC[C@@H](CC(=O)NCCOC)O[C@@H]1CO2	none (no result: ERAP1 HTS inh, CaV13 ICDI inh)

Assay outcomes: PubChem, Broad Institute
